{
  "source": "PubChem BioAssay (NCATS)",
  "note": "Where “and” joins values, the source holds several entries; their conditions need not be identical. Equal values may be shown once. A number with no mark means an inactive call. Inconclusive results are not listed. Where a call stands in place of a potency, no number is given. Calls of active or inactive are those of the source. Unless noted, how the calls were made is not given here.",
  "data": [
    {"test_system": "not listed separately", "experiment": "qHTS assay for cell viability of the p53RE-bla HCT-116 cell line (AID 743292; active means well fitted cell-killing curve with a large enough effect; further: nearly all actives have a fitted effect of over 55% in size)", "settings": "p53RE-bla HCT-116 viability, ATP luminescence, 16 h; series mostly up to 95 µM", "procedure,_shortened": "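CellSensor p53RE-bla HCT-116 cells, 4,000/well, preincubated 5 h at 37 C, then exposed to compounds in DMSO for 16 h at 37 C. Viability read as CellTiter-Glo luminescence (intracellular ATP) after 30 min at room temperature.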", "values": [
      {"compound": "CC(C)CO", "Potency": "inactive"},
      {"compound": "CC(=O)c1ccccn1", "Potency": "inactive"},
      {"compound": "O=[N+]([O-])c1cccc(C(F)(F)F)c1", "Potency": "inactive"},
      {"compound": "CCCC(C)CO", "note": "(stereo not drawn)", "Potency": "inactive"},
      {"compound": "O=C(O)c1ccc(Cl)c(Cl)c1", "Potency": "inactive"},
      {"compound": "CCCCCO", "Potency": "inactive"},
      {"compound": "CCCCC(C=O)CC", "note": "(stereo not drawn)", "Potency": "inactive"},
      {"compound": "CNC(=O)N(c1ccccc1)c1ccccc1", "Potency": "inactive"},
      {"compound": "CC(C)CCOC(=O)/C=C/c1ccccc1", "Potency": "inactive"},
      {"compound": "CC(C)C(C)C", "Potency": "inactive"},
      {"compound": "CC(C)(O)CCC(C)(C)O", "Potency": "inactive"},
      {"compound": "C/C=C(/C)C#N", "Potency": "inactive"},
      {"compound": "CC/C=C1/OC(=O)c2ccccc21", "Potency": "inactive"},
      {"compound": "Nc1cc([N+](=O)[O-])ccc1C(=O)O", "Potency": "inactive"},
      {"compound": "CC(=O)OC(C)=O", "Potency": "inactive"},
      {"compound": "CCCCOCCOCCOCCCC", "Potency": "inactive"},
      {"compound": "CNC(=O)c1ccccc1", "Potency": "inactive"},
      {"compound": "CCOc1ccccc1N", "Potency": "inactive"},
      {"compound": "OC/C(Br)=C(\\Br)CO", "Potency": "inactive"},
      {"compound": "O=Cc1cccc(Br)c1", "Potency": "inactive"},
      {"compound": "c1ccc(Nc2ccccc2)cc1", "Potency": "inactive"},
      {"compound": "Cc1ccccc1C=O", "Potency": "inactive"},
      {"compound": "O=C(O)CNC(=O)c1ccc([N+](=O)[O-])cc1", "Potency": "inactive"},
      {"compound": "CCc1ccccc1O", "Potency": "inactive"},
      {"compound": "CCCCCCC=O", "Potency": "inactive"},
      {"compound": "FB(F)F", "Potency": "inactive"},
      {"compound": "C=Cc1ccccn1", "Potency": "inactive"},
      {"compound": "O=Cc1ccc(C(=O)O)cc1", "Potency": "inactive"},
      {"compound": "Clc1ccc(Cl)c(Cl)c1Cl", "Potency": "inactive"},
      {"compound": "Cc1ccc2ccccc2c1[N+](=O)[O-]", "Potency": "inactive"},
      {"compound": "Cc1ccc(C(C)(C)C)cc1", "Potency": "inactive"},
      {"compound": "CN(C)CCCCl", "Potency": "inactive"},
      {"compound": "CC(N)CN", "note": "(stereo not drawn)", "Potency": "inactive"},
      {"compound": "C/C=C1\\CC2C=CC1C2", "note": "(stereo not drawn)", "Potency": "inactive"},
      {"compound": "C=CCCCCCC", "Potency": "inactive"},
      {"compound": "CCOCC(=O)O", "Potency": "inactive"},
      {"compound": "CC(=O)c1nccs1", "Potency": "inactive"},
      {"compound": "CCCCCCCCN", "Potency": "inactive"},
      {"compound": "CCc1ccccc1", "Potency": "inactive"}
    ]},
    {"biological_target": "Nuclear receptor subfamily 1 group I member 2 (Rattus norvegicus) (UniProt Q9R1A7)", "sequence (Q9R1A7 whole entry, looked up)": "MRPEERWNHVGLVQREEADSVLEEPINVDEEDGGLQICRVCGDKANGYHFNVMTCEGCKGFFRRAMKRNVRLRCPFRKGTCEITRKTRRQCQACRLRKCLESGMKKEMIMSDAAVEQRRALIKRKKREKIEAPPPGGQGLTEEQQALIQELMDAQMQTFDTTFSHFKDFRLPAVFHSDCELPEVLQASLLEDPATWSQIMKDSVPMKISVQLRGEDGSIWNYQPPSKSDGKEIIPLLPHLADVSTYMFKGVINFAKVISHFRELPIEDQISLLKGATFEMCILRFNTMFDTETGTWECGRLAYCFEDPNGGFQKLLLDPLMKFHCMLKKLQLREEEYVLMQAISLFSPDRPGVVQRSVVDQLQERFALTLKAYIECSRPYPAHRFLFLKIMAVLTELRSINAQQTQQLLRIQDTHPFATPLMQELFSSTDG", "experiment": "qHTS assay for small molecule activators of the rat pregnane X receptor (rPXR) signaling pathway (AID 651751)", "settings": "rPXR reporter cells, luciferase (One-Glo), 24 h", "values": [
      {"compound": "CC(C)CO", "max response": "1.55%"},
      {"compound": "CC(=O)c1ccccn1", "max response": "2.33%"},
      {"compound": "O=[N+]([O-])c1cccc(C(F)(F)F)c1", "max response": "-1.97%"},
      {"compound": "CCCC(C)CO", "note": "(stereo not drawn)", "max response": "0.794%"},
      {"compound": "O=C(O)c1ccc(Cl)c(Cl)c1", "max response": "-0.362%"},
      {"compound": "CCCCCO", "max response": "-1.89%"},
      {"compound": "CCCCC(C=O)CC", "note": "(stereo not drawn)", "max response": "-0.0559%"},
      {"compound": "CNC(=O)N(c1ccccc1)c1ccccc1", "max response": "1.74%"},
      {"compound": "CC(C)CCOC(=O)/C=C/c1ccccc1", "max response": "0.15%"},
      {"compound": "CC(C)C(C)C", "max response": "9.63%"},
      {"compound": "CC(C)(O)CCC(C)(C)O", "max response": "3.24%"},
      {"compound": "C/C=C(/C)C#N", "max response": "8.65%"},
      {"compound": "CC/C=C1/OC(=O)c2ccccc21", "max response": "-1.09%"},
      {"compound": "Nc1cc([N+](=O)[O-])ccc1C(=O)O", "max response": "-5.92% and 1.25%"},
      {"compound": "CC(=O)OC(C)=O", "max response": "5.82%"},
      {"compound": "CCCCOCCOCCOCCCC", "max response": "-1.56%"},
      {"compound": "CNC(=O)c1ccccc1", "max response": "-4.07%"},
      {"compound": "CCOc1ccccc1N", "max response": "2.86%"},
      {"compound": "OC/C(Br)=C(\\Br)CO", "max response": "0.247%"},
      {"compound": "O=Cc1cccc(Br)c1", "max response": "5.18%"},
      {"compound": "c1ccc(Nc2ccccc2)cc1", "max response": "1.12% and -1.15%"},
      {"compound": "Cc1ccccc1C=O", "max response": "1.66%"},
      {"compound": "O=C(O)CNC(=O)c1ccc([N+](=O)[O-])cc1", "max response": "1.39%"},
      {"compound": "CCc1ccccc1O", "max response": "-3.4%"},
      {"compound": "CCCCCCC=O", "max response": "-7.57%"},
      {"compound": "FB(F)F", "max response": "-0.777%"},
      {"compound": "C=Cc1ccccn1", "max response": "2.42%"},
      {"compound": "O=Cc1ccc(C(=O)O)cc1", "max response": "-2.3%"},
      {"compound": "Clc1ccc(Cl)c(Cl)c1Cl", "max response": "-5.98% and -1.32%"},
      {"compound": "Cc1ccc2ccccc2c1[N+](=O)[O-]", "max response": "-2.23%"},
      {"compound": "Cc1ccc(C(C)(C)C)cc1", "max response": "-0.498%"},
      {"compound": "CN(C)CCCCl", "max response": "3.08%"},
      {"compound": "CC(N)CN", "note": "(stereo not drawn)", "max response": "5.77%"},
      {"compound": "C/C=C1\\CC2C=CC1C2", "note": "(stereo not drawn)", "max response": "0.0305%"},
      {"compound": "C=CCCCCCC", "max response": "3.09%"},
      {"compound": "CCOCC(=O)O", "max response": "1.81%"},
      {"compound": "CC(=O)c1nccs1", "max response": "8.24%"},
      {"compound": "CCCCCCCCN", "max response": "0.0694%"},
      {"compound": "CCc1ccccc1", "max response": "-0.471%"}
    ]}
  ]
}
